Reference: PubChem BioAssay

Experiment: JC-1 mitochondrial signal, unstimulated myeloma cells – cell-based, JC-1 fluorescence, RPMI8226, 24 h, 100 nL compound, profiling panel (AID 1169)
Conditions: JC-1 mitochondrial potential fluorescence, higher = more signal
Note: test concentration not given here.

Structure (SMILES) | z-score
C[C@H](ON=C1[C@H]2CCn3c(=O)n(-c4ccccc4)c(=O)n3[C@H]2[C@H](O)[C@@H]2O[C@H]12)c1cn([C@H](CO)Cc2ccccc2)nn1 | -0.243
CCN1C(=O)[C@H]2[C@H]3[C@H](O)[C@H](O)CC(=O)[C@H]3CC[C@H]2C1=O | -0.0768
C#CCCCON=C1C[C@@H](O)[C@@H](O)[C@@H]2[C@@H]3C(=O)N(c4ccc(F)cc4F)C(=O)[C@@H]3CC[C@H]12 | -0.0797
O=C(NN=C1C[C@@H](O)[C@@H](O)[C@@H]2[C@@H]3C(=O)N(C4CCCCC4)C(=O)[C@@H]3CC[C@@H]12)OCc1ccccc1 | -0.369
CC(CCN1CCCCc2nc(C)c(C)cc21)=NOC[C@@H](O)COCc1ccco1 | 0.854
C=CC1=C[C@H](O)[C@@H]2O[C@@H]2C12OCCCO2 | -0.371
CON=C1[C@H]2CCn3c(=O)n(-c4ccccc4)c(=O)n3[C@H]2[C@H](O)[C@@H]2O[C@H]12 | 0.391

Experiment: JC-1 mitochondrial signal, unstimulated MM1S myeloma – cell-based, JC-1 fluorescence, 24 h, 100 nL compound, profiling panel (AID 1170)
Conditions: MM1S mitochondrial potential, higher = more signal

Structure (SMILES) | z-score
CC(CCN1CCCCc2nc(C)c(C)cc21)=NOC[C@@H](C)[C@H](OCc1ccccc1)C(C)C | -1.06
COC(=O)CC=C[C@@H](C)[C@@H](C=NO[C@@H]1O[C@H](COC(C)=O)[C@@H](OC(C)=O)[C@H](OC(C)=O)[C@H]1OC(C)=O)OC | -0.0985
CO[C@@H]1COC(=O)[C@H](CCSC)NC(=O)CC=C[C@@H](C)COC(=O)CCC[C@H]1C | -0.0804
CCCNC(=O)OC[C@H]1O[C@H](CCON=C(C)CCC(=O)OC[C@H]2O[C@H](c3ccccc3)C=C[C@@H]2Oc2ccc(OC)cc2)C=C[C@@H]1Oc1ccc(OC)cc1 | 0.33
CCN1C(=O)[C@@H]2[C@H]3C(=CC[C@@H]2C1=O)C1(OCCCO1)[C@H]1O[C@H]1[C@H]3O | -3.04
O=C1[C@H]2[C@H]3[C@H](O)[C@H](O)CC(=NOC[C@@H](O)COCc4ccco4)[C@H]3CC[C@H]2C(=O)N1Cc1ccccc1 | -0.441
CO[C@H]1COC(=O)[C@@H](C)COC(=O)[C@H](C)NC(=O)CC=C[C@H]1C | 0.86
C[C@H]1COC(=O)[C@@H]2CCCN2C(=O)[C@@H](C)COC(=O)[C@H](Cc2ccccc2)NC1=O | -0.825
COC(=O)CC=C[C@@H](C)[C@H](OCc1cccc(-c2ccccc2)c1)C1CCCCC1 | -0.172
C=CC[C@@H]1C=C[C@H](ON=C(C)CCC(=O)OC[C@H]2O[C@H](C#Cc3ccccc3)C=C[C@@H]2Oc2ccc(C)cc2)[C@@H](CO)O1 | -1.08
CON=C[C@@H](NS(=O)(=O)c1ccc(C)cc1)[C@H](C)C=CCC(=O)OC | 0.0264
CO[C@@H]1COC(=O)CC=C[C@H](C)[C@H](OC)COC(=O)[C@H](C)NC(=O)CC=C[C@H]1C | 0.273
CC(CCC(=O)OC[C@H]1O[C@H](C#Cc2ccccc2)C=C[C@@H]1Oc1ccc(C)cc1)=NO[C@H](C)c1cn([C@H](CO)Cc2ccccc2)nn1 | -0.547
CCOC(=O)[C@H](Cc1ccccc1)NC(=O)CCC1CC(OC(=O)NCc2cccc3ccccc23)CC2(CCCC(COC(=O)NCC(c3ccccc3)c3ccccc3)O2)O1 (some centres undefined) | -0.886
CC(C)=CCCC(C)=CCON=C1C[C@@H](O)[C@@H](O)[C@@H]2[C@@H]3C(=O)N(C[C@@H]4CCCO4)C(=O)[C@@H]3CC[C@H]12 | -0.789
COC(=O)[C@H]1O[C@@H](c2c(OC)c(OC)c(C)c(OC)c2OC)[C@H](C)[C@@H](O)[C@H]1C | -0.848
COc1ccc(O[C@H]2C=C[C@@H](c3ccccc3)O[C@@H]2COC(=O)CCC(C)=NOC[C@@H](O)[C@H]2O[C@@H]3OC(C)(C)O[C@@H]3[C@H]2O)cc1 | -0.199
CCOC(=O)[C@H](CC(C)C)NC(=O)CCC1CC(OC(=O)NCCc2ccc(F)cc2)CC2(CCCC(COC(=O)NCC3CCCCC3)O2)O1 (some centres undefined) | -0.24
CC(C)=CCCC(C)=CCON=C1C[C@@H](O)[C@@H](O)[C@@H]2[C@@H]3C(=O)N(C4CCCCC4)C(=O)[C@@H]3CC[C@@H]12 | -0.859
COC(=O)CC=C[C@@H](C)[C@@H](C=NOC[C@H]1O[C@H](c2ccccc2)C=C[C@@H]1Oc1ccc(OC)cc1)NS(=O)(=O)c1ccc(C)cc1 | -0.077
CCc1cc2c(nc1CC)CCN(CCC(C)=NO[C@H](C)c1cn([C@@H]3COC[C@H]3O)nn1)C2 | -0.676
CCOC(=O)NN=C1C[C@@H](O)[C@@H](O)[C@@H]2[C@@H]3C(=O)N(Cc4ccc5c(c4)OCO5)C(=O)[C@@H]3CC[C@H]12 | -1.34
